Luc counter: Kinase-Glo luciferase inhibition (counter-screen); Q27757; Kinase-Glo luciferase, ATP luminescence, 8 min; Potency, µM (series often up to 38.3 µM), for the others: top-dose activity change, negative = inhibition, hits mostly inhibitors; hit rate 0.28% among 200,000; AID 1379; also: nearly all actives have a fitted effect of over 60% in size
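Kinase-Glo luciferase light output from ATP and luciferin was measured with 10 uM ATP, within the enzyme's linear range. Buffer: 50 mM imidazole pH 7.2, 50 mM KCl, 7 mM MgCl2, 0.01% Tween 20, 0.05% BSA; luminescence read after 8 min at ambient temperature.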
VP16 counter: Gal4-VP16 reporter inhibition counter-screen. hit rate 3.5% among 310,000. AID 2546. Drosophila S2 Gal4-VP16 UAS-luciferase, luminescence, 20 h. Potency, µM (series often up to 53.6 µM), for the others: at the top dose activity, negative = inhibition, actives largely listed as inhibitors;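 also: Gal4-VP16 expression switched on by copper sulfate through the metallothionein promoter; nearly all actives have a fitted effect of over 50% in size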
RORgamma inh: ROR gamma (mouse) transcription inhibition; Drosophila S2 Gal4-RORgamma UAS-luciferase reporter, 20 h; Potency, µM (highest dose often 53.6 µM), for the others: top-dose activity change, negative = inhibition, actives largely listed as inhibitors; hit rate 5.4% among 310,000; also: nearly all actives have a fitted effect of over 60% in size
Target sequence (P51450 whole entry, looked up, the tested form may be a part): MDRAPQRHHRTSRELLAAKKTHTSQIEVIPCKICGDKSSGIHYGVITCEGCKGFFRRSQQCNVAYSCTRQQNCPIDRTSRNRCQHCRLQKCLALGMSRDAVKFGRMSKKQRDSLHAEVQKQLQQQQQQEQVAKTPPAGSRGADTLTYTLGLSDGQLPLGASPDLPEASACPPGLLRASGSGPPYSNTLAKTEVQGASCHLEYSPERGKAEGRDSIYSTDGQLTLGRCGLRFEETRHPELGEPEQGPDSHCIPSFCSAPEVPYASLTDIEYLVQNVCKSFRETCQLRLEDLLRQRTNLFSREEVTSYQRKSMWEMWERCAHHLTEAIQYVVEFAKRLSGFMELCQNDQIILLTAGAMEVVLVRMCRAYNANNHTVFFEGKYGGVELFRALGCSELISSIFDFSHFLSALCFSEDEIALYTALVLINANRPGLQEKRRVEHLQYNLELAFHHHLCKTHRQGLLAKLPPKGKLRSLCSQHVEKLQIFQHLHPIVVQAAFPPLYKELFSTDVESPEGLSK
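Drosophila Schneider cells stably carrying a metallothionein-driven Gal4 DBD–ROR gamma fusion and a UAS-Photinus luciferase reporter were exposed to compound for 1 hr, then induced with copper sulfate (700 uM final) for 20 hr at ambient temperature before luminescence reading.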
Active calls of the source: *; ? = inconclusive; nt = no result shown; [ ] = dose if it differs, or a comment. An excerpt weighted towards active compounds, which were near 6.4% of everything screened. Calls follow the shape of the dose curve; as a rule, active = well fitted curve in the direction sought with a large enough effect; inconclusive = small, poorly fitted or top-dose-only effect, or another doubt; inactive = no such curve, though single readings can be large; an effect the other way counts as inactive or inconclusive. % is scaled to controls: 0 for no effect and ±100 for the full control effect; potency is read from the fitted curve at half-maximal effect.

SMILES	Luc counter	VP16 counter	RORgamma inh
CC(C)c1nnc(NC(=O)CS(=O)(=O)Cc2ccccc2)s1	7%	10%	-18%
CCN1CCN(C2=C(NS(=O)(=O)c3ccccc3)C(=O)c3ccccc3C2=O)CC1	nt	?	10µM*
CCNC(=S)NNC(=O)c1cc(-c2ccc(OC)cc2)nc2ccccc12	?	3.5µM*	1.4µM*
CCOC(=O)/C(=N\Nc1ncnc2ccccc12)c1ccc(C)cc1	nt	13µM*	5.6µM*
Cc1cc(NC(=O)c2c(Br)c(C)nn2C)no1	-6%	-2%	-1%
Cc1ccc(C(=O)Nc2cc(C)c(OCC(=O)N3CCOCC3)c(C)c2)cc1	-10%	10µM*	14µM*
Cc1c(C(=O)O)oc2c1/C(=N\O)CC(C)(C)C2	-2%	-14%	2%
COCc1cc(OC)nc(-c2csc(C)n2)n1	nt	-23%	11µM*
CN(C(=O)c1ccc(C#N)cc1)c1nnc(-c2ccccn2)s1	2%	-6%	2%
COc1c[nH]n(C2CCCCC2)c(=O)c1=O	nt	?	20µM*
CCn1c(CSc2nc3ccccc3s2)nc2ccccc21	0%	?	10µM*
C1CCC2(CC1)C1=C(CCCC1)Nc1nnnn12	-2%	-7%	-6%
CCOC(=O)c1c(NC(=O)/C=C/C(=O)O)sc(C)c1-c1ccc(C)c(C)c1	nt	6%	10µM*
Cc1ccc(C)c(NC(=O)CCN2CCCC(C)C2)c1 (stereo not drawn)	nt	-2%	11%
COc1cc(-c2n[nH]c(=S)n2-c2ccc(C)cc2)cc(OC)c1OC	-2%	0%	15%
CC(CN1C(C)CCCC1C)OC(=O)c1ccccc1F (stereo not drawn)	nt	2%	-1%
Cc1cccc(C)c1OCC(=O)N(Cc1ccc(N(C)C)cc1)C1CCS(=O)(=O)C1 (stereo not drawn)	nt	0%	28%
NC(=O)CCCc1nc(-c2ccccc2)no1	nt	-14%	-1%
CC(=O)N1CCc2cc(S(=O)(=O)N3CCc4ccccc43)ccc21	nt	13µM*	?
N#CC1=C2SCN(Cc3ccco3)CN2C(=O)CC1c1ccccc1F (stereo not drawn)	-2%	5%	-4%
Cc1ccc(-c2nc(-c3ccccn3)no2)cc1Cl	11µM*	5.6µM*	3.5µM*
COc1ccc(C(=O)NNC(=S)NC(=O)c2ccc(OC)cc2)cc1	nt	?	-14%[1.91 µM]
CCOc1cccc(C(=O)NC(=S)Nc2ccc(Cl)cc2C(=O)O)c1	-4%	3.5µM*	7.1µM*
COc1ccc(C2NC(=O)C(C#N)=C(S)N2c2ccccc2)cc1OC (stereo not drawn)	-1%	?	?
COc1ccc(CC(=O)NCC2CCCN(Cc3cc(OC)cc(OC)c3)C2)cc1 (stereo not drawn)	nt	-5%	-10%
SMILES	Luc counter	VP16 counter	RORgamma inh
CCS(=O)(=O)c1ccc(C(=O)NC2CC2)c(Cl)c1Cl	-1%	-2%	-9%
O=c1c(-c2ccco2)[n+]([O-])c2ccccc2n1OCc1ccccc1[N+](=O)[O-]	0%	14%	19%
Cc1cccc(OCC(O)Cn2c(N3CCCCC3)nc3c2c(=O)n(C)c(=O)n3C)c1 (stereo not drawn)	nt	-3%	15%
CN(Cc1ccno1)Cc1cn(Cc2ccccc2)nc1-c1ccc2c(c1)OCO2	6%	-7%	?
O=c1n(Cc2cc3c(cc2Cl)OCO3)c(=O)n2n1CC[C@H]1/C(=N\OCc3ccccc3)[C@H]3O[C@@H]3[C@@H](O)[C@@H]12	nt	2%[10 µM]	-1%[10 µM]
CCOC(=O)c1ccc(NC(=O)c2nc[nH]c2C(=O)N[C@H](C)c2ccccc2)cc1	nt	7.1µM*	2.8µM*
CC(=O)c1cn(C(=O)c2ccc(Cl)cc2)c2ccccc12	nt	1%	-11%
COc1ccc(-c2cc(C(=O)NC3=NCCS3)c3ccccc3n2)cc1OC	-1%	1%	?
C=CCNC(=S)N/N=C/c1ccc(C)c([N+](=O)[O-])c1	1%	4.5µM*	1.1µM*
COc1ccc2c(c1)Cc1sc(NC(=O)c3ccco3)nc1-2	-3%	?	-27%
Cc1ccccc1OCc1nc2ccccc2[nH]1	13µM*	-13%	-24%
CCn1c(COc2ccc(OC)cc2)nnc1SCc1nc2ccccc2c(=O)[nH]1	0%	-8%	13%
CCNc1ncc2nc(-c3cc(F)cc(F)c3)c(=O)n(-c3ccccc3)c2n1	-2%	0%	1%
CCN(CCCCCN(C)C)Cc1cc2ccccc2o1	-3%	-9%	1%
COc1ccccc1/C=C1\S/C(=N/NC(=O)c2cccc(Br)c2)NC1=O	-1%	0.56µM*	0.32µM*
CCS(=O)(=O)Nc1ccc(Cc2ccc(NS(=O)(=O)CC)cc2)cc1	-2%	?	1.3µM*
COc1ccc(CCC(C)NCc2ccc(F)cc2)cc1 (stereo not drawn)	nt	-2%	-24%
